Source: PubChem BioAssay
sEH act: soluble epoxide hydrolase (human) activation; purified human sEH enzymatic activity, activator screen; activation, % at 2 µM; 91,000 compounds, 0.04% hits; AID 717; in the data active = activation above about 37%
Target sequence (P34913 whole entry, looked up): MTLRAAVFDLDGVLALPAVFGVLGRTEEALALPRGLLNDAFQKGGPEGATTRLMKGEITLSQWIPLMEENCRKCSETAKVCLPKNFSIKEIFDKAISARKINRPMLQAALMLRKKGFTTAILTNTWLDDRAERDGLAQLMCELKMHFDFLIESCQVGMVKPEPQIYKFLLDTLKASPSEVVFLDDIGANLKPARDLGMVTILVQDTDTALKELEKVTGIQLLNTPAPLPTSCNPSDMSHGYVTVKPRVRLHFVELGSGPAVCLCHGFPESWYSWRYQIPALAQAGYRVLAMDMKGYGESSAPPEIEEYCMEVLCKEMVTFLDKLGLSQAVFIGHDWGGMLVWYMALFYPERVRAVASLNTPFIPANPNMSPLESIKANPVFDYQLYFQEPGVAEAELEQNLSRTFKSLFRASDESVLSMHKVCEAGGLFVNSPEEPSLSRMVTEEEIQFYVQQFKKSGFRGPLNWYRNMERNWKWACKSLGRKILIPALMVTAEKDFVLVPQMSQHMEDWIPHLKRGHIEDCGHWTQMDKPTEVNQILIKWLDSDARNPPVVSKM
MRP reversal: reverses drug resistance mediated by MRP; H69AR cells + 2 uM doxorubicin, CellTiter-Glo, 72 h; differential viability (reversal), % at 10 µM; 85,000 compounds, 0.04% hits; AID 602;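 active = viability drop by adding the cancer drug above about 55%, with treated viability meeting a 40% cutoff, limit read from the data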;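 note: larger differential means the compound sensitizes cells more to doxorubicin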
MRP1 act: activators of MRP-1 | H69AR cells + doxorubicin, viability rescue, CellTiter-Glo | viability increase, % at 10 µM | 140,000 compounds, 0.61% hits;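 active = viability gain under doxorubicin at or above a set limit, the compound median plus 3 SD, cut at about 4.7% in these data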;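 note: MRP-1 overexpressing cells given doxorubicin 25 µM after compound pretreatment; 18-22 h compound pretreatment then 72 h with doxorubicin before readout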
Measles CPE: protection of cells from measles virus; protection (pct of control), % at 4 µM; 140,000 compounds, 1.5% hits; Measles virus-infected cells, CPE protection, absorbance; AID 841; in the data active = protection mostly above about 24%, no sharp cut-off; inactive = mostly below about 26%
sdo1 growth: sdo1-depleted yeast growth rescue | S. cerevisiae sdo1-depleted JHY4D growth rescue, OD600 30 h; active compounds read high; pdr5 snq2 efflux-pump mutant strain | z-score at 10 µM | 140,000 compounds, 0.21% hits;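 active = z-score above 3 at both the 24 hr and the 30 hr optical density reads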
sEH inh: soluble epoxide hydrolase (human) inhibition | inhibition, % at 2 µM | AID 707 | recombinant human sEH enzymatic activity assay | 91,000 compounds, 0.34% hits; in the data active = inhibition above about 80%
Each line names hits and unclear results; the compound was inactive in the other large screens. This is a sample that favours compounds with a hit; in the whole collection about 2.5% have one here.

COc1ccc(C(=O)c2c(C)c3cc(C)ccc3n2CC(O)CN2CCOCC2)cc1 (stereo not given)	none (no result: sEH act, MRP reversal, sEH inh)
CC(C)[C@H](NC(=O)NC1CCCc2ccccc21)C(=O)O (stereo not given in full)	Measles CPE 20
O=C(NCc1cccs1)C1CCC(CNS(=O)(=O)c2ccc(Br)s2)CC1 (stereo not given)	sEH inh 92.4
CC(C)[C@H](N)c1nnc(SC/C=C/c2ccccc2)o1	none
O=C(NC1CC2CCCC(C1)N2C1CC1)NC12CC3CC(CC(C3)C1)C2 (stereo not given)	sEH inh 99.2 (no result: MRP1 act, Measles CPE, sdo1 growth)
O=C(CSc1n[nH]c(-c2ccccc2Br)n1)NCCN1C(=O)CSC1=O	none (no result: sEH act, MRP reversal, sEH inh)
CN1CCc2nc(SCC(=O)Nc3ccc(F)cc3)c(C#N)cc2C1	none
O=C1CC(c2ccccc2)c2cc(O)ccc2O1 (stereo not given)	MRP1 act 5.1 (no result: sEH act, MRP reversal, sEH inh)
CC1(C)Cc2c(C#N)c(NCCc3ccccc3)nc(-c3ccco3)c2CO1	Measles CPE 52.6 (no result: sEH act, sEH inh)
Cc1cccc(OCC(=O)NNC(=O)c2cc3ccccc3oc2=O)c1	Measles CPE 43 (no result: MRP reversal)
O=C(c1ccco1)N1CCN(CCCCOc2cccc3ccccc23)CC1	Measles CPE 27 (no result: sEH act, MRP reversal, sEH inh)
Cc1noc(C)c1COC(=O)Cc1ccc(Cl)cc1	Measles CPE 47.9
Cc1cc(C(=O)CN2C(=O)NC3(CCCc4ccccc43)C2=O)c(C)n1C (stereo not given)	none
CCOC(=O)COc1c(Cl)cc(C2NC(=S)NC(c3ccccc3)=C2C(C)=O)cc1OCC (stereo not given)	none (no result: sEH act, MRP reversal, sEH inh)
O=C(O)CCCC(=O)Nc1cccc(C(F)(F)F)c1	none (no result: sEH act, sEH inh)
O=C1CC(N2CCN(c3nc4ccccc4s3)CC2)C(=O)N1c1ccc(F)cc1 (stereo not given)	MRP1 act 4.9
Cc1cccc2c(=O)cc(C)n(Cc3ccccc3)c12	Measles CPE 35.9 (no result: sEH act, MRP reversal, sEH inh)
Cc1cccc(OCc2nc(-c3nonc3N)no2)c1C	MRP1 act 5.2 (no result: sEH act, sEH inh)
CCC(C)(C)n1nnnc1C(c1cc2cc(C)ccc2[nH]c1=O)N1CCCc2ccccc21 (stereo not given)	none
O=C(NC1CC2CCC(C1)N2C(=O)NC1CCCCC1)NC12CC3CC(CC(C3)C1)C2 (stereo not given)	none (no result: sEH act, sEH inh)
O=C(CSc1nc2ccccc2c(=O)n1Cc1ccco1)N1CCN(c2ccccc2)CC1	Measles CPE 45
O=C1CC(c2nc3ccccc3[nH]2)CN1c1ccccc1F (stereo not given)	none
CCCCS(=O)(=O)Nc1ccc(C)cn1	none (no result: sEH act, MRP reversal, sEH inh)
Cc1ccc(S(=O)(=O)NCCC(=O)Nc2cccc(Cl)c2)cc1	none (no result: sEH act, MRP reversal, sEH inh)
CNC(=O)NC1CCCc2ccccc21 (stereo not given)	Measles CPE 23
Cc1ccc(CNC(=O)c2sc3nc4c(c(C(F)(F)F)c3c2N)CCC4)cc1	MRP1 act 4.8 (no result: MRP reversal)
COc1cccc(C(=O)NNC(=S)NC2CCCCC2)c1	Measles CPE 25 (no result: sEH act, MRP reversal, sEH inh)
CC1=C(C(=O)Nc2ccccc2)C(c2ccncc2)C(C#N)=C(SCC(=O)NC2CC2)N1 (stereo not given)	Measles CPE 34.2 (no result: sEH act, sEH inh)
CS(=O)(=O)N(Cc1ccccc1Cl)c1ccc(C(=O)NCc2ccccn2)cc1	none (no result: sEH act, MRP reversal, sEH inh)
Cc1cc(C)cc(OCC(=O)Nc2ccc3c(c2)C(=O)c2ccccc2C3=O)c1	none (no result: sEH act, MRP reversal, sEH inh)
CC(C)(C)c1ccc(C(=O)N2CCC(C(=O)NCCC3=CCCCC3)CC2)cc1	sEH inh 85.7 (no result: MRP reversal)
COc1ccc(C(C)=O)cc1COc1ccc(-n2cnnn2)cc1	none
CCOc1ccc(NC(=O)Nc2cc(-c3ccccc3)sc2C(=O)OC)cc1	MRP1 act 6.1 (no result: sEH act, MRP reversal, sEH inh)
Cc1cc(O)cc(O)c1C=NCc1ccco1	none (no result: sEH act, MRP reversal, sEH inh)
CC1CCCC(NC(=O)COC(=O)c2sc3ccccc3c2Cl)C1C (stereo not given)	none (no result: sEH act, MRP reversal, sEH inh)
CCc1c(C)sc(NC(=O)C2CC2c2ccccc2)c1C(N)=O (stereo not given)	Measles CPE 38.3 (no result: MRP reversal)
CC(=O)Nc1cccc(NC(=O)Nc2ccc(C(C)=O)cc2)c1	Measles CPE 43.9
O=C(NCC1CCCO1)c1ccc(COc2ccc(F)cc2)o1 (stereo not given)	Measles CPE 31.7
COc1ccc(Cl)cc1S(=O)(=O)N1CCN(C(=O)c2ccco2)CC1	none
CCCCn1c(SCC(=O)Nc2ccc(OC)cc2)nc2ccc(N3CCOCC3)cc2c1=O	Measles CPE 53
COC(=O)CSc1ccc2nnc(-c3ccc(OC)c(OC)c3)n2n1	none (no result: MRP reversal)
O=C(Nc1cccc2cccnc12)C1CCCC1	Measles CPE 28.6 (no result: sEH act, MRP reversal, sEH inh)
CC1=C(C(=O)OCC2CCCO2)C(c2ccncc2)C2=C(CC(C)(C)CC2=O)N1 (stereo not given)	none
CCOC(=O)CN1C(=O)c2ccccc2C1=O	none
COC(=O)CC(NS(=O)(=O)c1cccs1)c1ccccc1Cl (stereo not given)	none (no result: MRP reversal)
CCOC(=O)c1c(OCC)[nH]c2ccc(O)cc12	none
O=C(NCC1CCCO1)C(c1cccs1)N(Cc1ccccc1)C(=O)c1ccc(-c2ccccc2)[nH]1 (stereo not given)	none (no result: sEH act, MRP reversal, sEH inh)
O=c1c2c3c(sc2n2cnnc2n1Cc1ccccc1)CN(Cc1ccccc1)CC3	MRP reversal 64.4 (no result: MRP1 act, Measles CPE, sdo1 growth)
CC(C)NC(=O)COC(=O)/C=C/c1ccc(F)cc1	none (no result: sEH act, MRP reversal, sEH inh)
O=C(COC(=O)CCSc1ccccc1)NCc1ccccc1Cl	Measles CPE 75.2 (no result: sEH act, MRP reversal, sEH inh)
O=C(NC1CCCc2ccccc21)c1ccccc1 (stereo not given)	none (no result: sEH act, MRP reversal, sEH inh)
CCOC(=O)N1CCC(NC(=O)c2cc(C(=O)NCc3cccc(Cl)c3)ccc2CO)CC1	Measles CPE 39
Cc1ccc(/C=N/Nc2ncc(Cl)cc2Cl)s1	none
CCOC(=O)C1CCCC(NS(=O)(=O)c2ccc(NC(C)=O)cc2)C1 (stereo not given)	Measles CPE 91
COc1cc(-c2csc(N3CCOCC3)n2)cc(OC)c1OC	Measles CPE 56.0
O=C(N/N=C\c1ccc(F)cc1)c1cc(OCC(F)(F)F)ccc1OCC(F)(F)F	Measles CPE 37.0 (no result: MRP reversal)
Cc1cc(C)n2nc(/C(C#N)=C/c3ccccc3)c(C#N)c2n1	none (no result: MRP reversal)
Cc1cc[n+](-c2nc([O-])sc2/C=N/Nc2ccc([N+](=O)[O-])cc2)cc1	Measles CPE 49
O=C(NNC(=O)c1cccs1)c1ccc(S(=O)(=O)N2CCCCC2)cc1	Measles CPE 25.8 (no result: sEH act, MRP reversal, sEH inh)
Cc1noc(C)c1COC(=O)CN(C)S(=O)(=O)c1ccc(Cl)cc1	none (no result: sEH act, sEH inh)
O=C1CC(c2nc3ccccc3[nH]2)CN1c1cccc(C(F)(F)F)c1 (stereo not given)	MRP1 act 7.7 (no result: sEH act, sEH inh)
CCCC(=O)c1ccc(-c2ccccc2)cc1	none (no result: MRP reversal)
c1ccc2c(c1)OCCOCCOCCOCCOc1ccccc1OCCOCCOCCO2	Measles CPE 47.2 (no result: sEH act, MRP reversal, sEH inh)
CC(=O)NCc1ccc2[nH]c(C)cc2c1	none (no result: sEH act, sEH inh)
CCOc1ccc(NC(=O)NCC2CCN(c3ccc(OC)cc3)C2)cc1 (stereo not given)	sEH inh 87.8
COc1ccc(Cc2nnc(NC(=O)c3ccco3)s2)cc1	none
